Screening data from PubChem.
Hits are enriched below; roughly 5.3% of the tested compounds scored in any of these assays.
ALR H2O2 inh: human ALR oxidase inhibition via reduced H2O2 | purified ALR, DTT oxidation, H2O2 HRP-luminol luminescence | P55789 | inhibition, % (test concentration not listed) | 3.8% of 290,000 active;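 active = mean replicate inhibition above about 79%, with every replicate also reaching it, limit read from the data; inconclusive = only one of the two criteria met; inactive = mean below limit and not every replicate reaching it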
Target sequence (P55789 whole entry, looked up): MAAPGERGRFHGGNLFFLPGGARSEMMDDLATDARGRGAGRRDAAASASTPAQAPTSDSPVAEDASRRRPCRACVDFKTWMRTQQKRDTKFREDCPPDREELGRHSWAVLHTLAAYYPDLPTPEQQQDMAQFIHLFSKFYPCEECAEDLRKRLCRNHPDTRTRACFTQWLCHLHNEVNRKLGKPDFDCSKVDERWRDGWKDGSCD
Mot1-301 SUMO: inhibitors of SUMOylation pathway: yeast Mot1-301 growth rescue | S. cerevisiae Mot1-301 growth rescue, ATP luminescence, 38.5C; percent above DMSO median, 100 means doubled | growth rescue, % at 18.8 µM | 1% of 320,000 active;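 active = every valid replicate shows activation above 250% relative to neutral control wells; inactive = the rest, any valid replicate at or below 250%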
HIF act: HIF pathway transcriptional activation | U2OS HRE-luciferase reporter, luminescence; normalized: DMSO 0%, desferrioxamine 100% | activation, % at 7.5 µM (by protocol) | 0.32% of 300,000 active | AID 1910;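 active = mean activation of at least 10% of the iron chelator positive control signal, with at least half of replicates also reaching 10%; inconclusive = mean and replicate majority disagree about reaching 10%; inactive = mean and most replicates under 10%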
PfM18AAP inh: blocks P. falciparum M18 aspartyl aminopeptidase | recombinant PfM18AAP, H-Glu-NHMec fluorogenic cleavage | inhibition, % at 7.35 µM | 1.2% of 290,000 active;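 active = inhibition above the campaign mean inhibition over all tested compounds plus 3 SD, cut at about 28% in these data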
A number is an active result; i = inactive; ? = inconclusive; nt = not tested or not shown.

SMILES | ALR H2O2 inh | Mot1-301 SUMO | HIF act | PfM18AAP inh
CCc1ccc(C(=O)NNC(=O)C2CC(=O)N(Cc3ccccc3)C2)cc1 (configuration not stated) | i | i | i | nt
CCCCOc1ccc(-c2cn3ccccc3n2)cc1[N+](=O)[O-] | i | i | i | i
CC(=O)Nc1ccc(S(=O)(=O)Nc2nc3ccccc3nc2Sc2nncn2C)cc1 | 99.2 | i | i | i
COc1ccccc1NC(=S)N1CCN(c2ccccc2F)CC1 | i | i | i | i
O=C1c2ccccc2C(=O)C1(O)O | i | i | nt | nt
CCOC(=O)c1sc(NC(=O)COC(=O)C(CCSC)NC(C)=O)nc1C (configuration not stated) | i | i | i | i
Cc1nn(CC(=O)N2CCN(S(=O)(=O)c3ccccc3)CC2)c(C)c1[N+](=O)[O-] | nt | i | nt | nt
Cc1ccc(C(=O)CSC2=NC(N)=C(C#N)C3(CCCCC3)C2C(N)=O)cc1 (configuration not stated) | 97.1 | i | i | i
COc1ccc(NS(=O)(=O)c2ccc(NC(=O)C(CCSC)NC(N)=O)cc2)cc1 (configuration not stated) | i | i | i | i
COc1ccc(NC(NC(=O)c2ccc(OC)cc2)C(Cl)(Cl)Cl)cc1 (configuration not stated) | 98 | nt | i | i
Nc1ccccc1C(=O)NNC(=O)C(=O)/C=C(\O)c1ccccc1 | i | i | i | i
CCC(C)NC(=O)CS(=O)Cc1nc(-c2cccc(OC)c2)oc1C (configuration not stated) | 99 | i | i | i
Cc1ccc(CN2CCN(Cc3nc4ccccc4nc3C)CC2CCO)cc1 (configuration not stated) | nt | i | i | i
O=C(CCCn1c(=S)[nH]c2ccccc2c1=O)N1CCCCC1 | i | i | i | i
COC(=O)c1ccc(COc2ccc(/C=N/O)cc2)o1 | 98 | nt | i | i
Cc1ccc(N2C(=O)CN(Cc3sccc3C)C2=S)cc1C | nt | i | i | i
CCNC(=S)NNC(=O)c1ccccn1 | i | i | i | i
COc1ccc(C(=O)NC(Nc2ccc(C)cc2)C(Cl)(Cl)Cl)cc1 (configuration not stated) | i | i | i | i
O=C(O)C1CSC(c2ccco2)N1 (configuration not stated) | i | i | i | i
COc1ccc(-c2cnnn2-c2ccc(NC(=O)c3ccc(S(=O)(=O)N4CCCCC4)cc3)cc2)cc1 | i | i | i | i
COc1ccccc1C(=O)Nc1ccc2nc(SCC(=O)N(C)C)sc2c1 | 99.7 | i | i | i
CC(C)(C)c1nnc(SCC(=O)Nc2ccc(N3CCCCC3)cc2)n1N | 99 | i | nt | nt
CCOC(=O)c1[nH]c2cc(OC)c(OC)cc2c1NC(=O)CN(C)C1CCCCC1 | 97 | i | i | i
COc1cnc(-c2ccccn2)nc1NC(C)C | i | i | 177.7 | i
N#Cc1ccccc1S(=O)(=O)N1CCN(c2cnccn2)CC1 | i | i | 68 | i
SMILES | ALR H2O2 inh | Mot1-301 SUMO | HIF act | PfM18AAP inh
CCOc1ccc(OCCn2c(=S)[nH]c3c(N)ncnc32)cc1 | 91 | i | i | i
C=CC[n+]1c(-c2ccc(Cl)cc2Cl)csc1Nc1c(C)n(C)n(-c2ccccc2)c1=O | 94 | i | i | i
COc1ccccc1/C=C/C=N/Nc1cccc(C(=O)O)c1 | 98 | i | i | i
CC(c1ccccc1)N1C(=O)c2ccc(C(=O)NCc3cccnc3)cc2C1=O (configuration not stated) | i | i | i | i
COc1ccc(N2CCN(CCNC(=O)CCC(=O)NNc3nc4ccccc4c4nc(C)nn34)CC2)cc1 | 95.8 | i | i | i
COc1ccc(/C=N/NC(=O)c2nc(-c3ccccc3)n(-c3ccccc3)n2)c(O)c1 | i | i | 19 | i
C/C(=N\O)C(C)NC(=O)c1ccccc1 (configuration not stated) | i | i | i | i
CCOC(=O)c1cc(-c2ccccc2)sc1N | 98.7 | i | i | i
O=C(O)CC12C[C@H]3C[C@@H](C1)CC(n1ncc(N4CCN(c5ccccc5)CC4)c(Cl)c1=O)(C3)C2 | 98 | i | i | i
S=c1[nH]nc(COc2ccc(Cl)cc2)n1-c1ccc(Cl)cc1 | 85 | i | i | i
O=C(NC1CCCCC1)Oc1cc2oc(=O)sc2cc1Br | i | i | i | 31.5
O=Cc1c(N2CCN(c3ccccc3)CC2)nc2ccccn2c1=O | 98.6 | i | i | i
COc1ccc(N2C(=O)CC(Sc3nc4ccccc4s3)C2=O)cc1OC (configuration not stated) | 97.0 | i | i | i
CCCCn1c(SCC(=O)N2CCCc3ccccc32)nc2c1c(=O)n(C)c(=O)n2C | i | i | i | i
CN(CC(=O)Nc1ccc(Cl)c(C(F)(F)F)c1)C(=O)CNC(=O)C1CCCCC1 | i | i | nt | nt
COc1ccccc1NC(=O)CCCN1C(=O)C2CC=CCC2C1=O (configuration not stated) | i | i | i | i
COc1cc(C2C(C#N)=C(N)Oc3c2oc(CO)cc3=O)ccc1OC(C)C (configuration not stated) | 85 | i | i | i
C#CCCOC(=O)N1C2=NC(C(=O)OC)=C(C(=O)OC)[C@@H]3N(Cc4ccccc4)c4ccccc4[C@]23C[C@H]1C(=O)OC | i | i | i | nt
COc1ccc2[nH]c(C)c(CCN3C(=O)C4C5C=CC(C5)C4C3=O)c2c1 (configuration not stated) | 96 | i | i | i
CC(C)n1cnnc1SCC(=O)Nc1ccc(N2CCCCC2)cc1 | 99 | i | i | nt
Cc1ccc(Cl)cc1NC(=O)N[C@@H](CC(C)C)C(=O)O | nt | i | i | i
CN(C)c1ccc2c3c(ccc(N(C)C)c13)COC2 | i | i | i | i
Cc1ccc(NC(=O)Nc2nc(-c3ccc(C)s3)cs2)cc1 | i | i | i | 28.1
COc1ccc(NC(=O)COC(=O)c2cc(OC)c(OC)c(OC)c2)c([N+](=O)[O-])c1 | i | i | i | i
COCCOC(=O)CSc1ncccc1-c1nc2cc(C)c(C)cc2[nH]1 | 98.4 | i | nt | i
SMILES | ALR H2O2 inh | Mot1-301 SUMO | HIF act | PfM18AAP inh
Cc1ccc2occ(C3NC(C(=O)O)CS3)c(=O)c2c1 (configuration not stated) | 98 | i | i | 31
CCn1c(N)c(C(=O)NCC2CCCO2)sc1=S (configuration not stated) | 99 | i | i | i
Cc1ccc(C=Nc2ccccc2C(N)=O)o1 | i | i | i | i
COc1cc(-c2nc(CN3CCN(c4ncccn4)CC3)c(C)o2)ccc1F | i | i | i | i
COc1cc(/C=N/N(C)S(=O)(=O)c2ccc(C)cc2)cc([N+](=O)[O-])c1O | i | i | i | i
COC(=O)c1ccc(/C=C(/NC(=O)c2ccccc2)C(=O)N2CCOCC2)cc1 | ? | i | i | i
COc1ccc(-c2nc(CS(=O)CC(=O)NC3CCC(C)CC3)c(C)o2)cc1OC (configuration not stated) | 99.5 | i | i | i
Cc1ccc(Cl)cc1-n1ncc2c(NNC(=O)c3ccco3)ncnc21 | nt | 347.5 | i | i
Cc1ccc(NC(=O)CSc2nnc(C)c(=O)[nH]2)cc1C | 95 | i | i | i
CCNc1nc(NC(C)(C)C)nc(N2CCCCC2)n1 | i | i | i | i
C=CCC1(CC=C)CCCN1C(=O)c1cc(COc2cncc(Cl)c2)on1 | i | i | i | i
C/C(=N\NC(=O)COc1ccc(C#N)cc1)c1ccc(N2CCOCC2)cc1 | 99 | i | i | i
CCOC(=O)N1CCN(C(=O)C2CCCN(c3ncnc4c3nc3n4CCCCC3)C2)CC1 (configuration not stated) | i | i | i | i
